TWEAK Fn14 block – inhibitors of TWEAK-Fn14 interaction signaling | TWEAK-stimulated Fn14 reporter cells, luciferase luminescence, 8 h | inhibition, % at 10 µM | 360,000 compounds, 2% hits; in the data active = inhibition above about 50%
MITF TRPM1 inh – MITF TRPM1 promoter inhibition in SK-MEL-5 cells | SK-MEL-5 TRPM1 promoter luciferase, 24 h | inhibition, % at 12.5 µM | 330,000 compounds, 0.83% hits | AID 488899;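 active = mean inhibition across replicates of 60% or more, whatever share of single replicates reaches that level; inconclusive = some that reach 60%, reason not given; inactive = mean inhibition across replicates below 60%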
HIF-2a inh – inhibitors of HIF-2a; 786-0 RCC cells HIF-2a reporter, luciferase luminescence, overnight; inhibition, % at 18.8 µM; 360,000 compounds, 0.72% hits; AID 624352;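 active = inhibition of the luminescence signal of 40% or more relative to plate controls, in a single-dose primary screen at 18.75 µM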
EBV LMP1 NFkB – reduces LMP1-driven NF-kappaB luciferase signal. 350,000 compounds, 0.69% hits. inhibition, % at 12.5 µM. LMP1-induced NF-kappaB luciferase reporter cells, luminescence; in the data active = inhibition above about 41%; inconclusive = no clear call, values can overlap the other calls
Shn3 3UTR inh – Schnurri-3 reporter inhibition in Clone20 osteoblasts. inhibition, % at 12.5 µM. 360,000 compounds, 0.52% hits. Clone20 osteoblast Shn3 3'UTR firefly luciferase, 24 h;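 active = mean inhibition of at least 75% with every replicate also reaching 75%; inconclusive = mean inhibition at least 75% but some replicate below; inactive = mean inhibition below 75%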
TROY NFkB inh – inhibitors of TROY-dependent NF-kB signaling | Q293 LMP1-TROYcd NF-kB luciferase reporter, 4 h | inhibition, % at 10 µM | 360,000 compounds, 0.98% hits;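 active = compounds whose plate-normalised and pattern-corrected inhibition of the luciferase reporter signal at the single screening dose is 50% or more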
Hits are given with their value; - = inactive; ? = inconclusive; . = not tested or not shown; ! = not active in a repeat. Compounds with a hit are over-represented: about 3.4% of the library has one in this group of screens.

SMILES | TWEAK Fn14 block | MITF TRPM1 inh | HIF-2a inh | EBV LMP1 NFkB | Shn3 3UTR inh | TROY NFkB inh
Nc1ccc(-c2nnn(Cc3ccccc3)n2)cc1 | 65 | - | - | - | - | -
Cc1ccc(Cl)cc1NC(=O)COC(=O)C12CC3CC(CC(C3)C1)C2 | 66.8! | - | - | - | - | -
O=C(Nc1nc2cc3c(cc2s1)OCCO3)c1cccc(N2C(=O)CCC2=O)c1 | - | . | - | - | - | -
Cc1cc(C)c(C(N)=O)c(SCC(=O)c2cc(C)c(C)cc2C)n1 | - | - | - | - | - | -
CC(=O)O[C@H]1CC[C@@]2(C)C(CCC3C2CC[C@]2(C)OC(=O)CCC32)C1 (some centres undefined) | - | - | - | - | - | -
CC(C)C(=O)Nc1cccc(NC(=O)c2ccc(Cl)cc2Cl)c1 | - | - | - | - | - | 56.0
COc1ccccc1N/C=C/c1onc(C)c1[N+](=O)[O-] | 78 | - | - | - | - | 72
Cc1nn(C(=O)c2c(-c3ccccc3)noc2C)c(C)c1N=Nc1cc(C(F)(F)F)cc(C(F)(F)F)c1 | - | - | - | - | - | 67.6
COc1ccc(-c2nc3ccccc3n2Cc2ccc(C)cc2)cc1 | - | - | - | - | - | -
O=C(/C=C/c1cn(CC(O)CN2CCCCCC2)c2ccccc12)c1cccs1 (centres undefined) | - | - | - | - | - | -
Cc1ccc(/C=N/NC(=O)c2ccccn2)s1 | 51 | - | - | - | - | -
Cc1ccccc1Nc1nnc(SCC2CCCCO2)s1 (centres undefined) | - | - | - | - | - | -
CN1CCN(c2ccc(NC(=O)N3CCc4ccccc43)cc2)CC1 | 95 | ? | - | 60 | - | 77
Cc1cc(-n2c(C)cc(C(=O)CSc3nncn3C(C)C)c2C)no1 | - | - | - | - | - | -
O=C(Nc1cccc(-c2csc(Nc3ccc(Cl)cc3)n2)c1)c1cc([N+](=O)[O-])cc(C(F)(F)F)c1 | 51 | - | - | - | - | -
O=C(CSc1ncnc2c1oc1ccccc12)Nc1ccccc1C(F)(F)F | 91.5 | - | - | - | - | 82.4
C=C(C)Cn1c2ccc(NC(=S)NCc3ccccc3F)cc2c(=O)n1C | - | . | - | . | - | -
CCN(CC)CCNc1ncnc2c1sc1nc(N3CCOCC3)c3c(c12)CCCC3 | - | 76.9 | - | - | - | -
COc1ccc(C=C(C(=O)c2ccccc2)C(=O)c2ccccc2)cc1 | 51.7 | . | - | . | - | -
COc1ccc(-c2nc(-c3cccnc3)no2)cc1OC | 84 | - | - | - | - | -
C(=Cc1c[nH]c2ccccc12)c1nccc2ccccc12 | 89 | - | - | - | - | 65
O=[N+]([O-])c1ccc(S(=O)(=O)c2cccc(C(F)(F)F)c2)nc1 | - | 83 | 52 | 76 | . | 62
CC(=O)NC(c1ccccc1)c1nc(-c2ccc(C)c(C)c2)cs1 (centres undefined) | - | . | - | . | - | -
O=C(CCS(=O)(=O)c1ccccc1)Nc1nccs1 | - | - | - | 84 | - | -
O=C(Cc1ccsc1)NCC(=O)Nc1ccc(F)c(F)c1 | - | - | - | - | - | -
SMILES | TWEAK Fn14 block | MITF TRPM1 inh | HIF-2a inh | EBV LMP1 NFkB | Shn3 3UTR inh | TROY NFkB inh
Cc1ccc(NC(=O)N2CCCc3ccccc32)cc1 | - | - | - | - | - | -
Cc1ccc2nccc(C(=O)N3CCCC(N4CCN(c5ccc(F)cc5)CC4)C3)c2c1 (centres undefined) | - | - | - | - | - | 76.0
Cn1c(C(=O)OCC(=O)NCc2cccs2)cc2sccc21 | - | - | - | - | - | -
Cc1c(C(c2ccccc2O)c2c(C)n(C)n(-c3ccccc3)c2=O)c(=O)n(-c2ccccc2)n1C | - | - | - | - | - | -
CCc1ccccc1NC(=O)CSc1nc(C)c(C)o1 | - | - | - | - | - | -
CCCCN1C2=NCCCN2c2ccccc21 | - | - | - | - | - | -
Cc1ccc(/C=N\NC(=O)c2csnn2)cc1 | 50 | - | - | - | - | -
O=c1cc(C(F)(F)F)oc2c1ccc1ccccc12 | - | - | - | - | - | -
O=C(NC1=NCCS1)c1cc2ccccc2o1 | 82 | - | - | ? | - | -
NS(=O)(=O)c1ccc(CCNC(=O)CNC(=O)c2ccccc2Br)cc1 | 51 | - | - | - | - | -
COCCn1c(C)cc(C(=O)COC(=O)c2cc3c(s2)CCC3)c1C | - | - | - | - | - | -
COc1cc(Cn2c3ccc(NC(=O)CC(C)(C)C)cc3c(=O)n2C)ccc1F | - | . | - | . | - | -
Cc1ccc(C2NC(=O)NC3=C2CCc2ccccc23)cc1 (centres undefined) | 79 | - | - | - | - | 69
COc1cc(-c2nc(C(=O)NCC3CCCO3)cc3c2[nH]c2ccccc23)cc(OC)c1OC (centres undefined) | 59.3 | - | - | 91.6 | - | -
O=C(Nc1nc(-c2ccccn2)cs1)c1ccc([N+](=O)[O-])o1 | - | 61 | - | - | 88 | -
CC(=O)NS(=O)(=O)c1ccc(NC(=O)c2cccc(S(=O)(=O)N3CCc4ccccc43)c2)cc1 | - | - | - | - | - | -
COc1cc2ccccc2ccc1=NO | 62 | - | - | - | - | -
COc1cc(C(=O)NC2CCCc3c2cnn3-c2ccccc2F)cc(OC)c1OC (centres undefined) | - | - | - | - | 89.4 | -
OCC1(Cc2ccccc2)CCN(C2CCN(c3ccc(F)c(F)c3)CC2)CC1 | - | - | - | - | - | -
O=C(CN1C(=O)NC(c2ccccc2)(c2ccccc2)C1=O)NCCc1ccc(F)cc1 | - | - | - | - | - | -
COCCn1c(SCC(=O)N2CCCc3ccccc32)nc2c(c1=O)SC(C)C2 (centres undefined) | - | - | - | - | - | -
COCCCn1[nH]c2c3c(ccc2c1=O)C(=O)c1ccccc1C3=O | - | 61 | - | - | - | -
COCCNC(=O)C1(C)CCCN(C(=O)c2ccc3snnc3c2)C1 (centres undefined) | - | . | - | . | - | -
Cc1cccc(C)c1NC(=O)CN(C)C(=O)[C@H](C)NC(=O)c1ccco1 | - | - | - | - | - | -
Cc1ccc(S(=O)(=O)N2CCCN(C)c3nc4ccccc4nc32)cc1 | - | - | - | - | - | -
COc1ccc(C)cc1N=Nc1ccc(O)c2ncccc12 | - | 72.1 | - | 85.8 | 90.4 | -
C/C(=N\NC(=O)C1CC1)c1ccc(OC(F)F)cc1 | - | - | - | - | - | -
CC(O)(c1ccc(F)c(F)c1)c1nc(-c2ccc(F)c(Cl)c2)cs1 (centres undefined) | - | . | - | . | - | -
COCCNC(=O)C(=O)NCC1OCCN1C(=O)c1ccc(Cl)cc1 (centres undefined) | - | - | - | 79.8 | - | -

Assay outcomes deposited in PubChem by several laboratories.
